Bioassay records (PubChem)
This is a sample that favours compounds with a hit; in the whole collection about 3.9% have one here.
HT1080 IDH1KD tx = qHTS for induction of synthetic lethality in tumor cells producing 2HG: qHTS for the HT-1080-IDH1KD cell line; HT-1080 IDH1 knockdown viability, ATP luminescence, 48 h; Potency, µM (highest dose often 46.1 µM), actives largely listed as cytotoxic; 360,000 compounds, 2% hits; AID 686971, 2013
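Luminescent ATP read-out (CellTiter-Glo, 10 min at room temperature) after 48 h compound exposure at 37 °C gave viability of IDH1-knockdown HT-1080 cells. Activity was normalised to DMSO and cell-free wells, then fitted as concentration-response curves.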
ATXN2 expr inh = Primary qHTS for Inhibitors of ATXN expression; Potency, µM (top dose mostly 57 µM), actives largely listed as inhibitors; AID 1745845, 2022; HEK-293 ATXN2-luciferase reporter, luminescence, 24 h; 360,000 compounds, 0.72% hits; also: nearly all actives have a fitted effect of over 55% in size
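qHTS (up to 57 uM final) was run with 24 h compound exposure of reporter cells at 37 °C. Each well was multiplexed: SteadyGlo luminescence measured ATXN2-luciferase expression after a fluorogenic Gly-Phe-AFC viability readout (25 uM final).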
S2 tox = Viability Counterscreen for Primary qHTS for Inhibitors of ATXN expression; 400,000 compounds, 0.49% hits; AID 651635, 2014; S2 cells (HEK-293 line with an ATXN2-luciferase reporter) viability, CellTiter-Fluor protease fluorescence, 24 h; Potency, µM (titrated, usually from 56.7 µM), usual class: cytotoxic; also: nearly all actives have a fitted effect of over 40% in size
HepG2 viability = qHTS for Inhibitors of TGF-b: Cytotox Counterscreen; HepG2 CAGA-GFP viability, ATP luminescence, 18 h; Potency, µM (highest dose often 46.1 µM), actives largely listed as cytotoxic; 410,000 compounds, 0.76% hits; AID 588856, 2011
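HepG2 CAGA-GFP cells (1000/well, DMEM with 1% FBS) received compound, then TGF-beta at 500 pg/mL final, and were incubated 18 hours at 37 degrees C. Viability was read by CellTiter-Glo luminescence. Media-only wells were set as complete cell-killing and DMSO as no toxicity.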
TGFb inhibitor = qHTS for Inhibitors of TGF-b; 410,000 compounds, 1.2% hits; Potency, µM (highest dose often 46.1 µM), most hits filed as inhibitors; AID 588855, 2011; HepG2 CAGA-GFP TGF-b/SMAD3 reporter, GFP fluorescence, 18 h; TGF-beta stimulated, 500 pg/mL final; also: nearly all actives have a fitted effect of over 65% in size
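TGF-beta reporter screen: HEPG2 CAGA-GFP, 1% FBS, 500 pg/mL TGF-beta final, 18 h; per-cell GFP summed per well; curves fitted and categorized by class.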
HT1080NT lethal = qHTS for induction of synthetic lethality in tumor cells producing 2HG: qHTS for the HT-1080-NT fibrosarcoma cell line | HT-1080-NT fibrosarcoma viability, CellTiter-Glo ATP luminescence, 48 h | Potency, µM (titrated, usually from 46.1 µM), usual class: cytotoxic | 360,000 compounds, 1.6% hits | AID 686970, 2013;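 also: NT is the 2HG producing partner of a matched IDH1 knockdown line; nearly all actives have a fitted effect of over 55% in size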
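HT-1080-NT; 750 cells/well; 5% FBS RPMI; 48 h compound, 37 degrees C; CellTiter-Glo luminescence; curve fitting and curve-class assignment.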
A number is an active result; – = inactive; ? = inconclusive; · = no result given; [ ] = dose if it differs, or a comment. Calls follow the shape of the dose curve; as a rule, active = well fitted curve in the direction sought with a large enough effect; inconclusive = small, poorly fitted or top-dose-only effect, or another doubt; inactive = no such curve, though single readings can be large; an effect the other way counts as inactive or inconclusive.

SMILES	HT1080 IDH1KD tx	ATXN2 expr inh	S2 tox	HepG2 viability	TGFb inhibitor	HT1080NT lethal
Cc1ccc(C)c(NC(=O)C(c2ccccc2)N2Cc3ccccc3C2=O)c1 (stereo unspecified)	·	·	·	–	–	·
CCOc1ccc(NC(=S)N(CCCN2CCCC2)Cc2cccn2Cc2ccc(Cl)cc2)cc1	–	–	–	–	–	?
CC(C)C[C@H]1CN([C@@H](Cc2ccccc2)CN2CCC[C@@H]2CN2C(=O)C(=O)NC[C@@H]2Cc2ccccc2)C(=O)C(=O)N1CC1CCCCC1	16.4µM	?	20µM	20µM	8.91µM	?
CC1(C)CC(N2CCN(c3ccccc3)CC2)=CC(=[N+]2CCCC2)C1	14µM	?	–	–	–	1.1µM
CC(C)c1ccc(NC(=O)Nc2nc(C(N)c3ccccc3)cs2)cc1 (stereo unspecified)	?	?	·	11.2µM	11.2µM	?
CC(=O)c1ccc(N2CCN(c3ccc(NC(=O)c4ccc(F)cc4)cc3C(=O)O)CC2)cc1	·	–	–	–	?	·
Cc1cc(C)n(-c2nc(NC(C)C)nc(NC(C)(C)C)n2)n1	·	·	·	–	–	·
CN(C)CCNC(=O)c1cccc(-c2cnc3c(NC=O)cc(-c4cc(F)c(F)c(F)c4)cn23)c1	18µM	?	·	–	?	?
CNC[C@H](CC1CCCCC1)NC[C@H](Cc1ccccc1)NCCC12CC3CC(CC(C3)C1)C2	?	–	16µM	13µM	?	21µM
COc1cc(NC(=O)c2cc(C)on2)cc(C(=O)Nc2cccc(C(F)(F)F)c2)c1	?	?	?	–	?	?
Cc1ncc2c(c1CNC(=O)c1cncs1)CCN(C(=O)c1csc(-c3cccs3)n1)C2	·	·	–	·	·	·
CC(O)(c1cccc(F)c1)c1nc(-c2ccc(Cl)cc2)cs1 (stereo unspecified)	?	–	?	–	?	?
COc1cc(/C=C/C(=O)c2ccc3c(c2)OCO3)cc(Cl)c1O	23µM	–	·	–	–	?
Cc1ccc(/C=C2\SC(=S)N(CCCC(=O)Nc3ccccn3)C2=O)cc1	–	3.16µM	–	–	–	–
C[C@@H]1[C@H](C)CC[C@]2(C(=O)O)CC[C@]3(C)C(=CC[C@@H]4[C@@]5(C)C[C@@H](O)[C@H](O)[C@@](C)(CO)[C@H]5CC[C@]43C)[C@@H]12	·	–	·	·	·	·
Cc1cc(C)c(S(=O)(=O)NCC(c2cccs2)S(=O)(=O)c2ccccc2)c(C)c1 (stereo unspecified)	·	·	·	6.3µM	5.6µM	·
Cc1ccc(C(NC(=O)N2CCOCC2)=C(Cl)Cl)cc1F	14.1µM	–	–	–	?	?
Cc1ccc(-n2c(C)cc(/C=N/NC(N)=S)c2C)cc1	–	–	–	–	–	–
CCc1c(C)nc(SCCOc2ccc(OC)cc2)[nH]c1=O	–	–	–	0.32µM	–	–
Cc1onc(-c2ccccc2)c1C(=O)N[C@@H]1C(=O)N2[C@@H](C(=O)O)C(C)(C)S[C@@H]12	·	–	–	·	·	·
O=C1C=CC(=O)N1c1ccccn1	–	–	–	–	–	–
COc1ccccc1CN(Cc1nc2ccccc2c(=O)[nH]1)C(=O)Nc1cccc(C)c1	3.55µM	–	–	8.91µM	?	7.08µM
Cc1cc(Nc2ccccc2C(=O)O)ccc1Cl	·	·	–	·	·	·
O=C(CSCC(=O)Nc1ccccc1)N/N=C/c1c(O)ccc2ccccc12	1.58µM	3.16µM	–	–	–	3.16µM
Cc1ccc(C(=O)Nc2onc3c2CCCC3)cc1	·	7.9µM	?	–	–	·
SMILES	HT1080 IDH1KD tx	ATXN2 expr inh	S2 tox	HepG2 viability	TGFb inhibitor	HT1080NT lethal
Cc1nc(-c2ccc(F)cc2)c(CC(=O)N(C)CC(=O)Nc2ccc(Cl)c(C(F)(F)F)c2)s1	16µM	?	–	–	18µM	?
C/C(N)=C(/C#N)C(=O)CSc1nc2ccccc2c(=O)n1Cc1ccc(C)cc1	16µM	–	?	–	–	?
CC(CN1CCN(CC(C)C(=O)c2ccccc2)CC1)C(=O)c1ccccc1 (stereo unspecified)	–	–	–	–	–	–
CN(CC(=O)Nc1cccc(F)c1)C(=O)c1cn(-c2ccccc2)nc1-c1ccc(Cl)cc1	?	·	?	–	?	21µM
CCCn1ncc(CN2CCC(C(=O)Nc3cccc(-c4cccc(F)c4)c3)CC2)c1C	?	?	–	17.8µM	?	20.6µM
COc1ccc(/C=C/C(=O)Nc2ccc3nc(N4CCC(C)CC4)cc(C)c3c2)cc1OC	·	·	·	–	–	·
Cc1ccc(S(=O)(=O)Nc2ccccc2/C=N/c2nc3ccccc3n2C)cc1	20.6µM	?	·	–	?	?
COc1ccc(Cl)cc1NC(=O)CN(C)CC(=O)Nc1ccccc1N1CCOCC1	1.2µM	–[11.3 µM]	?	–	–	1.5µM
O=C1CCC2(CC1)NC(=O)N(c1ccccc1)N2	8.2µM	–	–	–	–	?
COc1cc(NS(=O)(=O)c2cnc(N)nc2)cc(OC)c1	·	·	·	–	–	·
O=C(CSc1ncccn1)N1CCCCCC1	–	–	–	–	–	–
O=C(NCC(c1ccco1)N1CCCCC1)c1ccc([N+](=O)[O-])s1 (stereo unspecified)	–	?	–	–	15.8µM	–
O=C1CC(c2cccc(O)c2)c2c(nc(SCc3ccccc3F)[nH]c2=O)N1 (stereo unspecified)	·	–	–	7.08µM	–	·
O=C(NCc1ccccc1)c1cc2ccc3cccnc3c2[nH]1	·	·	·	–	–	·
O=C1Nc2ccccc2N(O)N1c1ccc(Cl)cc1	–	·	–	–	–	–
Cc1oc(-c2ccccc2)nc1CSc1nnc(C)n2c1cc1sccc12	·	·	·	–	–	·
CCN1c2ccccc2NC2C1C(C(C)=O)C(=O)N2c1ccc(Cl)cc1 (stereo unspecified)	16µM	–	–	–	–	?
Cn1nc(-c2ccccc2)nc1-c1ccccc1	–	–	–	–	–	–
COc1ccccc1CNC(=O)CC1N=C2c3ccccc3N=C(SCC(=O)Nc3ccc(F)cc3)N2C1=O (stereo unspecified)	·	–	–	–	–	·
CC(N)c1csc(NC(=O)Nc2cccc(C(F)(F)F)c2)n1 (stereo unspecified)	23.1µM	?	?	20µM	?	18.4µM
COc1cc(F)ccc1-c1csc(C(O)(c2ccccc2)C(F)(F)F)n1 (stereo unspecified)	–	?	?	22µM	?	?
Cc1ccc(NC(=S)N(CCN(C)C)C(C)c2ccco2)cc1Cl (stereo unspecified)	–	·	–	–	18µM	–
Cc1nn2c(NCCCn3ccnc3)cc(C(C)C)nc2c1-c1ccccc1	?	–	–	–	–	15µM
